Measured values reported in PubChem BioAssay (Tox21).
“And” between values parts separate entries of the source, which are not always exact repeats. Identical values can stand only once. Results filed as inconclusive are left out. More than one record can exist for a structure, and the calls need not agree. The source made the active and inactive calls. Calls follow the shape of the dose curve; as a rule, active = well fitted cell-killing curve with a large enough effect in the repeat runs; inconclusive = weak or mixed curves; inactive = no such curve, though single readings can be large or run the other way.

Experiment: qHTS assay to identify small molecule antagonists of the peroxisome proliferator-activated receptor delta (PPARd) signaling pathway - cell viability counter screen (AID 743213); also: nearly all actives have a fitted effect of over 50% in size
Settings: PPARd-bla HEK293H viability, CellTiter-Glo luminescence, 17 h; series mostly up to 62 µM; viability change, negative = cytotoxic: at the top concentration
Excerpt: U.S. Tox21 Program National Center for Advancing Translational Sciences [NCATS] NIH Chemical Genomics Center [NCGC] U.S. Environmental Protection Agency [EPA] National Institutes of Environmental Health Sciences [NIEHS] National Toxicology Program [NTP] U.S. Food and Drug Administration [FDA] Tox21 Assay Overview: The peroxisome proliferator-activated receptors (PPARs) are lipid-activated transcription factors of the nuclear receptor superfamily with three distinct subtypes namely PPAR alpha, PPAR delta (PPARd) and PPAR gamma. All these subtypes heterodimerizes with Retinoid X receptor (RXR) and have different physiological functions. […] To identify the compounds that inhibit PPAR-delta signaling, GeneBLAzer PPAR delta UAS-bla HEK293H cell line (Invitrogen, Carlsbad, CA, USA) containing a beta-lactamase reporter gene under the control of an Upstream Activator Sequence (UAS) was used to screen the Tox21 compound library. The cytotoxicity of the Tox21 compound library against the PPARd-bla cell line was tested in parallel by measuring the cell viability using CellTiter-Glo assay (Promega, Madison, WI) in the same wells.
Tox21 Assay Protocol Summary: PPARd-bla cells were dispensed at 3000 cells/5uL/well in 1536-well black wall/clear bottom plates using a Multidrop Combi (Thermo Fisher Scientific, Waltham, MA) dispenser. After the assay plates were incubated at 37 C and 5% CO2 for 5 h, 23 nL of compounds dissolved in DMSO, positive controls or DMSO only was transferred to the assay plate by a Pintool station (Kalypsys, San Diego, CA), followed by addition of 1ul L165041 (300 nM, final concentration in the wells). The assay plates were incubated at 37 C for 17 h, and then 1 uL of LiveBLAzerTM B/G FRET substrate was added using a Bioraptr Flying Reagent Dispenser (FRD) workstation (Beckman Coulter, Indianapolis, IN, USA). The assay plates were incubated at room temperature for 2 h and fluorescence intensity was measured by an Envision plate reader (PerkinElmer, Shelton, CT). For cell viability readout that measures cytotoxicity, 3 ul/well of CellTiter-Glo reagent was added into the assay plates using a Bioraptr FRD. After 30 min incubation at room temperature, the luminescence intensity in the plates was measured using a ViewLux plate reader (PerkinElmer).
% is scaled to controls: 0 for no effect and ±100 for the full control effect; potency is read from the fitted curve at half-maximal effect.

Compound	Potency	viability change, negative = cytotoxic
CN(C)c1ccc(C(=C2C=CC(=[N+](C)C)C=C2)c2ccccc2)cc1	490 nM (active) and 3.35 µM (active)	
COC(=O)c1cccc(C(=O)OC)c1	inactive	
CC(=O)OCC1=C(C(=O)O)N2C(=O)[C@@H](NC(=O)Cc3cccs3)[C@H]2SC1		-23.7% (inactive)
O=C(O[C@@H]1Cc2c(O)cc(O)cc2O[C@@H]1c1cc(O)c(O)c(O)c1)c1cc(O)c(O)c(O)c1	inactive	
CCCCOCCOC(=O)c1ccccc1C(=O)OCCOCCCC	42.7 µM (active) and inactive	
CNCCC(Oc1ccc(C(F)(F)F)cc1)c1ccccc1 (stereo not given)	17.2 µM (active) and 21.1 µM (active)	
CCc1cc(C(C)(C)C)c(O)c(C(C)(C)C)c1	inactive	
O=C(O)c1cn(-c2ccc(F)cc2)c2cc(N3CCNCC3)c(F)cc2c1=O		0.718% [at 28.9 µM] (inactive)
O	inactive	
CC(C)(O)CCC(C)(C)O		12.3% [at 80.4 µM] (inactive)
CC(C)(C)c1cc(C(C)(C)C)c(O)c(C(C)(C)C)c1	inactive	
O=C(Cl)c1cccc(C(=O)Cl)c1	inactive	
C#CC(C)(CC)OC(=O)c1ccccc1C(=O)O (stereo not given)		17.1% (inactive)
N[C@@H]1CONC1=O		4.66% (inactive)
Cc1cc(OCCOCC[N+](C)(C)Cc2ccccc2)ccc1C(C)(C)CC(C)(C)C	19.4 µM (active)	
C=CC(=O)OCCCCCCOC(=O)C=C	inactive	
Clc1ccc2c(c1)C(N1CCNCC1)=Nc1ccccc1O2	2.19 µM (active) and inactive	
Cc1cc(Cc2cc(C)cc(C(C)(C)C)c2O)c(O)c(C(C)(C)C)c1	13.9 µM (active) and 15.5 µM (active)	
NC(N)=NC(=O)Cc1c(Cl)cccc1Cl		-14.7% (inactive)
CC(C)(c1ccccc1)c1ccc(Nc2ccc(C(C)(C)c3ccccc3)cc2)cc1		4.45% (inactive)

Compound	Potency	viability change, negative = cytotoxic
Cc1ccnc2c1NC(=O)c1cccnc1N2C1CC1		7.4% (inactive)
CC1COC(=O)O1 (stereo not given)		5.19% (inactive)
Nc1nc2ccccc2[nH]1	inactive	
CC(C)CCCCCCc1ccc(O)cc1	39.6 µM (active) and 43.6 µM (active)	
CO[Si](OC)(OC)c1ccccc1		9.43% (inactive)
CC(C)(C)NCC(O)c1cc(O)cc(O)c1 (stereo not given)		1.35% (inactive)
C=CC(=O)OCCCCCCCC		-21.3% (inactive)
CCCCCCCCCCCCCCCCCl		18.9% [at 28.9 µM] (inactive)
Cc1cc(C(C)(C)C)c(O)c(C(C)(C)C)c1		4.41% (inactive)
CC(=O)O[C@]1(C(C)=O)CC[C@H]2[C@@H]3C[C@H](C)C4=CC(=O)CC[C@]4(C)[C@H]3CC[C@@]21C	inactive	
CCCCC/C=C/CC1CC(=O)OC1=O (stereo not given)		8.5% (inactive)
CC(C)CCOC(=O)c1ccc(N(C)C)cc1		15.1% (inactive)
CCCNC(C)C(=O)Nc1ccccc1C (stereo not given)		-1.74% (inactive)
CC1=C(C=O)C(C)(C)CC=C1		1.29% [at 80.4 µM] (inactive)
BrC1CCC(Br)C(Br)CCC(Br)C(Br)CCC1Br (stereo not given)	10.4 µM (active)	
O=C(O)Cn1cnnn1		2.24% (inactive)
O=C(O)c1cc(Cl)cc(Cl)c1		-8.3% (inactive)
CCn1cc(C(=O)O)c(=O)c2cc(F)c(N3CCNC(C)C3)c(F)c21 (stereo not given)		11.7% (inactive)
CC(C)(C)c1ccc(O)c(C(C)(C)C)c1	38.7 µM (active) and 49 µM (active)	
CC(C)C(=O)c1c(C(C)C)nn2ccccc12		-9.23% (inactive)
